This is an account of results in PubChem BioAssay (NCATS).

Experiment [1] addresses Glutathione peroxidase 1 (Homo sapiens) (UniProt P07203). Put plainly: Primary qHTS Assay for Inhibitors of Recombinant Selenoprotein Glutathione Peroxidase 1 (GPX1) (AID 1845191). Also: nearly all actives have a fitted effect of over 65% in size. As to activity, negative = inhibition: % is scaled to controls: 0 for no effect and ±100 for the full control effect. In a few lines:
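Recombinant GPX1 (10 nM final) was preincubated with compound for 30 min at room temperature, then reacted with 1 mM GSH, 0.5 mM CHP, 0.5 mM NADPH and 100 nM glutathione reductase; NADPH fluorescence (340/450 nm) was read at 0 and 15 min.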
Background: In qHTS, concentration-response curves come from the screen itself.

Experiment [2] concerns the target Phospholipid hydroperoxide glutathione peroxidase GPX4 (Homo sapiens) (UniProt P36969). Put plainly: Primary qHTS Assay for Inhibitors of Recombinant Selenoprotein Glutathione Peroxidase 4 (GPX4) (AID 1845192). Also: nearly all actives have a fitted effect of over 65% in size. As to activity change, negative = inhibition: series mostly up to about 50 µM; % is scaled to controls: 0 for no effect and ±100 for the full control effect. In a few lines:
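GR-coupled readout: 100 nM GR, 1 mM GSH, 0.5 mM NADPH; NADPH fluorescence (ex 340/em 450 nm) read at t=0 and after 15 min RT. GPX4 200 nM, preincubated 30 min with compound; substrate 0.5 mM CHP.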

In experiment [3] the target is Luciferin 4-monooxygenase (Photinus pyralis) (UniProt P08659). Kind of experiment: Primary firefly luciferase (FLuc) qHTS assay for identification of artifact compounds. (AID 1845220). Also: nearly all actives have a fitted effect of over 60% in size.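 As to activity change, negative = inhibition: series mostly up to about 54 µM; plate controls were DMSO vehicle for no effect and no enzyme for full effect.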 In a few lines:
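In this counter-screen for luciferase artifacts, test compounds met substrate (10 uM each luciferin and ATP) before 10 nM enzyme started the reaction. Light output was measured 5 min later.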

A short description of experiment [4]: Primary fluorescence-based thiol-reactive (MSTI) qHTS assay for identification of artifact compounds. (AID 1845221). Also: nearly all actives have a fitted effect of over 65% in size. Also: potency is read from the fitted curve at half-maximal effect.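 As to activity change, negative = thiol reactive: series mostly up to about 54 µM; thiol-reactive compounds lower the probe fluorescence signal.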 Summed up: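 qHTS titration of compound; 4 uM MSTI, PBS pH 7.4, 2% DMSO; 1 h RT, dark; fluorescence 525/598 nm; normalized to Acetyl-MSTI and MSTI; 4-parameter Hill fit.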
The test system of experiment [5] is Nanoluciferase (engineered Oplophorus gracilirostris luciferase). Put plainly: Primary Nanoluciferase (NLuc) qHTS assay for identification of artifact compounds. (AID 1845222).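 Also: NLuc secreted into diluted conditioned medium of S16 cells; series mostly up to about 54 µM; 0% = DMSO and -100% = no enzyme.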 Summed up:
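Using secreted nanoluciferase in S16 culture medium (0.22 um filtered, 1:55 dilution), compounds were preincubated 15 min at RT. Signal was generated with Nano-Glo reagent (1:100) over 5 min.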

Experiment [6] can be described thus: Primary redox qHTS assay for identification of artifact compounds. (AID 1845223).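 Also: 0% = DMSO and 100% = reference compound.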 In a few lines: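 Amplex Red (25 uM) and HRP (250 mU/mL) in HBSS, with compounds for 15 min, then 250 uM DTT for 30 min, room temperature, dark. Fluorescence 525/598 nm read; normalized to DMSO and 10 uM DA3003; Hill fit.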

A number with no mark means an inactive call. Results filed as inconclusive are left out. Calls of active or inactive are those of the source. Calls follow the shape of the dose curve; as a rule, active = well fitted curve in the direction sought with a large enough effect; inconclusive = small, poorly fitted or top-dose-only effect, or another doubt; inactive = no such curve, though single readings can be large; an effect the other way counts as inactive or inconclusive. Where a SMILES comes first, the peptide text is derived from it. The star is where a group is joined. Cbz = O=C(OCc1ccccc1)*; CH2F = FC*

Glutathione peroxidase 1 (Homo sapiens), sequence (P07203 whole entry, looked up): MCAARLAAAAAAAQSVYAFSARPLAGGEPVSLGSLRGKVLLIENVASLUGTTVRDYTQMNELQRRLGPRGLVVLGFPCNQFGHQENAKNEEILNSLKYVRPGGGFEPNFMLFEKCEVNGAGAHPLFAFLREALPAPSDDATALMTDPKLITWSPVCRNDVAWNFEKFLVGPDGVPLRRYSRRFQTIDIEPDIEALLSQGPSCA
Phospholipid hydroperoxide glutathione peroxidase GPX4 (Homo sapiens), sequence (P36969 whole entry, looked up): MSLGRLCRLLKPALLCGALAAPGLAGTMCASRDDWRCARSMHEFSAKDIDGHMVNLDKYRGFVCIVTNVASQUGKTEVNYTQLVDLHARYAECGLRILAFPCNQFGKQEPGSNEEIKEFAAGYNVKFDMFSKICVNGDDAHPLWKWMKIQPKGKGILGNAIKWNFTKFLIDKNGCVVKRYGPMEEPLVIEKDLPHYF

As for `Cc1cc(CO)c(O)c(C(=O)CC2CC(=O)NC(=O)C2)c1`, the Potency entry in experiment [1], in experiment [2], in experiment [3], in experiment [4], in experiment [5] and in experiment [6] was “inactive” in each case.
Turning to `C=C1CC[C@H]2[C@@](C)(CCC(O)[C@@]2(C)CO)[C@@H]1/C=C/C(=C\C(=O)O)C(=O)O` (stereo not given in full), the Potency result in experiment [1], in experiment [2], in experiment [3], in experiment [5] and in experiment [6] was “inactive” each time. Besides, the Potency in experiment [4] is 5.21 µM (active).
On to `C=C1CCC2C(C)(C(=O)O)CCCC2(C)C1CC/C(C)=C\CO` (stereo not given), for which the Potency entry in experiment [1], in experiment [2], in experiment [3], in experiment [4], in experiment [5] and in experiment [6] was “inactive” each time.
Take `CC(C)(O)/C=C/C(=O)[C@](C)(O)[C@H]1[C@H](O)C[C@@]2(C)[C@@H]3CC=C4[C@@H](C=C(O[C@@H]5O[C@H](CO)[C@@H](O)[C@H](O)[C@H]5O)C(=O)C4(C)C)[C@]3(C)C(=O)C[C@]12C`: the Potency result in experiment [1], in experiment [2], in experiment [3], in experiment [4], in experiment [5] and in experiment [6] was “inactive” throughout.
With `C=C1[C@H](OC(C)=O)[C@H]2[C@@H](OC(=O)c3ccccc3)[C@@H](C)C[C@]2(O)[C@@H](OC(C)=O)[C@H](C)/C=C/C(C)(C)C(=O)[C@H](OC(C)=O)[C@H]1OC(C)=O`, the Potency entry in experiment [1], in experiment [2], in experiment [3], in experiment [4], in experiment [5] and in experiment [6] was “inactive” each time.
In the case of `CC1=C(CC/C(C)=C/C(=O)O)[C@@]2(C)CCCC(C)(C)C2CC1=O` (stereo not given in full), the Potency entry in experiment [1], in experiment [2], in experiment [3], in experiment [4], in experiment [5] and in experiment [6] was “inactive” each time.
For `CCCC(=O)Nc1cccc(NC(=O)c2ccccc2Br)c1`, the Potency result in experiment [1], in experiment [2], in experiment [3], in experiment [4], in experiment [5] and in experiment [6] was “inactive” in each case.
For the compound `CC1OC(OC2CCC3(C)C(CCC4(C)C3C=CC35OCC6(CCC(C)(C)CC63)CCC45C)C2(C)CO)C(OC2OC(CO)C(O)C(O)C2O)C(O)C1OC1OC(CO)C(O)C(O)C1O` (stereo not given), the Potency result in experiment [1] and in experiment [2] was “inactive” each time. In experiment [3], the activity change, negative = inhibition is 1.11% [at 11.6 µM]. In experiment [4], the activity change, negative = thiol reactive is 34% [at 11.5 µM]. The activity, negative = inhibition in experiment [5] is 3.75% [at 11.6 µM]. For the same compound, the redox activity (% of DA3003) in experiment [6] is 12.4% [at 11.5 µM].
Consider `COc1cc(O)cc2c1C(=O)OC(C)C2` (stereo not given), for which the Potency entry in experiment [1], in experiment [2], in experiment [3], in experiment [4], in experiment [5] and in experiment [6] was “inactive” in each case.
For the compound `C=C1C(O)CC2C(C(=O)O)=COC(O[C@@H]3O[C@H](COC(=O)c4ccc(O)cc4)[C@@H](O)[C@H](O)[C@H]3O)C12` (stereo not given in full), the Potency result in experiment [1], in experiment [2], in experiment [3], in experiment [5] and in experiment [6] was “inactive” throughout. Also, the Potency in experiment [4] was 5.19 µM (active).
For `CC(C)c1ccc2c(c1)C(O)CC1C(C)(CO)CCCC21C` (stereo not given), the Potency result in experiment [1], in experiment [2], in experiment [3], in experiment [4], in experiment [5] and in experiment [6] was “inactive” each time.
Turning to `COC(=O)C(CC1(OC(=O)C(C)C)c2ccccc2N2C(=O)C(C)(C)N(O)C21)n1cnc2ccccc2c1=O` (stereo not given), the Potency result in experiment [1], in experiment [2], in experiment [3], in experiment [4], in experiment [5] and in experiment [6] was “inactive” in each case.
As for `COc1cc(/C=C/C(=O)OCC2OC(OC3(CO)OC(CO)C(O)C3O)C(O)C(O)C2O)ccc1O` (stereo not given), the Potency entry in experiment [1], in experiment [2], in experiment [3], in experiment [4], in experiment [5] and in experiment [6] was “inactive” throughout.
`C=C1C2CCC3CC2(CC(O)C2(O)C1CC(OC1OC(CO)C(O)C(O)C1O)C2(C)C)CC3(C)O` (stereo not given): the Potency entry in experiment [1], in experiment [2], in experiment [3], in experiment [5] and in experiment [6] was “inactive” in each case. Further, the Potency in experiment [4] is 5.19 µM (active).
Consider `C=C1C(OC(C)=O)C(=O)C2C(C)(C)C(O)CCC2(C)C1CC(OC(C)=O)/C(C)=C/COC(C)=O` (stereo not given), for which the Potency result in experiment [1], in experiment [2], in experiment [3], in experiment [4], in experiment [5] and in experiment [6] was “inactive” each time.
With `C/C=C(\C)C(=O)OC1C2(O)CC3=C4CC(=O)OC(c5ccoc5)C4(C)CCC3C(C)(C2=O)C(C(OC(C)=O)C(=O)OC)C1(C)C` (stereo not given), the Potency entry in experiment [1], in experiment [2], in experiment [3], in experiment [4], in experiment [5] and in experiment [6] was “inactive” in each case.
For the compound `C/C=C/C=C/C=C/C(=O)O[C@@H]1C=C(CO)[C@](O)(CO)[C@@]2(C)CCCC(C)(C)[C@H]12`, the Potency entry in experiment [1], in experiment [2], in experiment [3], in experiment [4], in experiment [5] and in experiment [6] was “inactive” in each case.
Turning to `COC(=O)CC[C@H](NC(=O)[C@H](CC(C)C)NC(=O)OCc1ccccc1)C(=O)N[C@@H](Cc1cnc[nH]1)C(=O)N[C@@H](CC(=O)OC)C(=O)CF` (Cbz-LE(OMe)HD(OMe)-CH2F), the Potency result in experiment [1] and in experiment [2] was “inactive” throughout. Also, in experiment [3], the activity change, negative = inhibition is 1.89% [at 11.6 µM]. Also, in experiment [4], the activity change, negative = thiol reactive was 12.6% [at 11.5 µM]. Further, the activity, negative = inhibition in experiment [5] is 2.59% [at 11.6 µM]. Besides, the redox activity (% of DA3003) in experiment [6] is -3.22% [at 11.5 µM].
As for `CCC(C)C(=O)O[C@H]1C[C@](C)(O)[C@]23OC(C)(C)[C@H](C[C@H](OC(=O)c4ccccc4)[C@]2(COC(C)=O)[C@H]1OC(=O)C(C)CC)[C@H]3OC(C)=O` (stereo not given in full), the Potency result in experiment [1], in experiment [2], in experiment [3], in experiment [4], in experiment [5] and in experiment [6] was “inactive” each time.
On to `C=C1CC/C=C(/C(=O)O)CCC2C1CC2(C)C` (stereo not given), for which the Potency result in experiment [1], in experiment [2], in experiment [3], in experiment [4], in experiment [5] and in experiment [6] was “inactive” in each case.
